Where “and” joins values, the source holds several entries; their conditions need not be identical. Equal values may be shown once. Records with an inconclusive call do not appear. Calls of active or inactive are those of the source. Unless noted, calls follow the shape of the dose curve; as a rule, active = well fitted curve in the direction sought with a large enough effect; inconclusive = small, poorly fitted or top-dose-only effect, or another doubt; inactive = no such curve, though single readings can be large or run the other way.
Target: alpha-glucosidase (Oryza sativa, rice) (UniProt Q653V4)
Experiment: Counterscreen for Glucocerebrosidase Inhibitors: qHTS Assay for Rice alpha-Glucosidase at pH 5.0 (AID 997);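 also: 0% = full activity with enzyme and -100% = basal without enzyme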
Conditions: rice alpha-glucosidase enzyme activity; series mostly up to 76.9 µM
How it was run: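 Rice alpha-glucosidase (4 nM final) with 400 uM 4-methylumbelliferyl-alpha-D-glucopyranoside in citrate buffer pH 5.0, 20 min at room temperature, stopped at pH 10; fluorescence 365/440 nm, compounds 0.7 nM–77 uM, AC50 from Hill fits.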
With `CC(N)=NCCC[C@H](N)C(=O)O` the outcome was “inactive”.
With `N[C@@H]1CCN(O)C1=O` the outcome was “inactive”.
In the case of `NC[C@](O)(CS(=O)(=O)O)c1ccc(Cl)cc1`, the outcome is reported as “inactive”.
For `COc1ccccc1NC(=O)Nc1nc(-c2cccnc2)nc2ccccc12`, the outcome was “inactive”.
With `CC1=C(\C=C/C(C)=C/C=C\C(C)=C\C(=O)O)C(C)(C)CCC1` the outcome was “inactive”.
With `N[C@]1(C(=O)O)CCc2cc(C(=O)O)ccc21` the outcome was “inactive”.
With `O=C(O)[C@H]1CCCNC1` the outcome was “inactive”.
In the case of `O=C(O)[C@H]1CN(CCCP(=O)(O)O)CCN1`, the outcome is reported as “inactive”.
For `CCN(Cc1ccncc1)C(=O)[C@@H](CO)c1ccccc1`, the outcome was “inactive”.
For `C[C@@](N)(C(=O)O)c1ccc(C(=O)O)cc1`, the outcome was “inactive”.
With `N[C@H](C(=O)O)[C@@H]1C[C@@H]1C(=O)O` the outcome was “inactive”.
For `CNCC[C@H](Oc1ccccc1OC)c1ccccc1`, the outcome was “inactive”.
For `C[C@H](N=C(NC#N)Nc1ccncc1)C(C)(C)C`, the outcome was “inactive”.
In the case of `CC(N)=NCCCC[C@H](N)C(=O)O`, the outcome is reported as “inactive”.
In the case of `C[C@@H](CCc1ccc(O)cc1)NCCc1ccc(O)c(O)c1`, the outcome is reported as “inactive”.
With `C[C@@H]1C[C@@H]2[C@H]3CCC4=CC(=O)C=C[C@]4(C)[C@]3(F)[C@@H](O)C[C@@]2(C)[C@@]1(O)C(=O)CO` the outcome was “inactive”.
In the case of `N[C@H](CCC(=O)N[C@H](CSN=O)C(=O)NCC(=O)O)C(=O)O`, the outcome is reported as “inactive”.
In the case of `CC(C)(C)NC[C@H](O)COc1cccc2[nH]c(=O)[nH]c12`, the outcome is reported as “inactive”.
In the case of `S=C(S)O[C@@H]1C[C@@H]2C[C@H]1[C@@H]1CCC[C@H]21`, the outcome is reported as “inactive”.

System: not listed separately
Experiment: qHTS Assay for Lipid Storage Modulators (AID 1519; calls by dose curve; also: % is scaled to controls: 0 for no effect and ±100 for the full control effect)
Conditions: Drosophila S3 cells, BODIPY lipid droplet/cell ratio, laser cytometry; at 25.7 µM (top of the series); cells loaded with oleic acid
How it was run: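 Cells seeded at 5,000 per well were treated with compounds over a concentration series and loaded with oleic acid (400 uM, as added). Lipid droplet fluorescence (488 nm excitation, 500-530 nm channel) was read by laser-scanning cytometry and normalized to 20 uM Triacsin C.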
In the case of `CC[N+](C)(CC)CCC[n+]1c(-c2ccccc2)c2cc(N)ccc2c2ccc(N)cc21`, the activity change, negative = inhibition is reported as 0.117% (inactive).
In the case of `CO[C@@]12C[C@@H](COC(=O)c3cncc(Br)c3)CN(C)[C@H]1Cc1cn(C)c3cccc2c13`, the activity change, negative = inhibition is reported as -0.393% (inactive).
For `COC(=O)[C@@H]1[C@@H]2C[C@H]3c4[nH]c5ccccc5c4CCN3C[C@@H]2CC[C@@H]1O`, the activity change, negative = inhibition was 1.23% (inactive) and -2.04% (inactive) and -1.29% (inactive).
For `CC1=C(\C=C/C(C)=C/C=C\C(C)=C\C(=O)O)C(C)(C)CCC1`, the activity change, negative = inhibition was 0.599% (inactive) and 0.957% (inactive).
For `CCN(Cc1ccncc1)C(=O)[C@@H](CO)c1ccccc1`, the activity change, negative = inhibition was -4.57% (inactive).
In the case of `CNCC[C@H](Oc1ccccc1OC)c1ccccc1`, the activity change, negative = inhibition is reported as -2.76% (inactive).
For `C[C@H](N=C(NC#N)Nc1ccncc1)C(C)(C)C`, the activity change, negative = inhibition was -0.699% (inactive).
For `C[C@@H](CCc1ccc(O)cc1)NCCc1ccc(O)c(O)c1`, the activity change, negative = inhibition was 0.472% (inactive).

— PubChem BioAssay (NCATS)
